# High-throughput results deposited in PubChem BioAssay by National Center for Advancing Translational Sciences (NCATS).
# Sfp PPTase inh: inhibitors of Bacillus subtilis Sfp phosphopantetheinyl transferase | Q9F4F7 | Biochemical Sfp PPTase activity, qHTS | Potency, µM, for inactives: largest response in the series, negative = inhibition, most hits filed as inhibitors | 310,000 tested, 3.5% active | AID 1490;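 also: the enzyme is Sfp with the accession as filed and its product quenches rhodamine fluorescence; 0% = enzyme reaction without inhibitor and -100% = no enzyme wells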
#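 Fluorescence-quenching assay with 15 nM Sfp, 5 uM rhodamine-CoA and 12.5 uM BHQ-2-labelled ybbR peptide in pH 7.6 Hepes/MgCl2 buffer. Enzyme was pre-incubated with compound for 15 min at room temperature. Rate was taken from the 30-min fluorescence change (525/598 nm).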
# JMJD2A Tudor inh: inhibitors of human JMJD2A Tudor domain | O75164 | AlphaScreen JMJD2A-Tudor / H3K4me3 peptide binding | AID 504339 | 390,000 tested, 4.4% active | Potency, µM (top dose mostly 114 µM), for the others: top-dose activity change, negative = inhibition, hits mostly inhibitors; also: % is scaled to controls: 0 for no effect and ±100 for the full control effect; nearly all actives have a fitted effect of over 50% in size
# Target sequence (O75164 whole entry, looked up, the tested form may be a part): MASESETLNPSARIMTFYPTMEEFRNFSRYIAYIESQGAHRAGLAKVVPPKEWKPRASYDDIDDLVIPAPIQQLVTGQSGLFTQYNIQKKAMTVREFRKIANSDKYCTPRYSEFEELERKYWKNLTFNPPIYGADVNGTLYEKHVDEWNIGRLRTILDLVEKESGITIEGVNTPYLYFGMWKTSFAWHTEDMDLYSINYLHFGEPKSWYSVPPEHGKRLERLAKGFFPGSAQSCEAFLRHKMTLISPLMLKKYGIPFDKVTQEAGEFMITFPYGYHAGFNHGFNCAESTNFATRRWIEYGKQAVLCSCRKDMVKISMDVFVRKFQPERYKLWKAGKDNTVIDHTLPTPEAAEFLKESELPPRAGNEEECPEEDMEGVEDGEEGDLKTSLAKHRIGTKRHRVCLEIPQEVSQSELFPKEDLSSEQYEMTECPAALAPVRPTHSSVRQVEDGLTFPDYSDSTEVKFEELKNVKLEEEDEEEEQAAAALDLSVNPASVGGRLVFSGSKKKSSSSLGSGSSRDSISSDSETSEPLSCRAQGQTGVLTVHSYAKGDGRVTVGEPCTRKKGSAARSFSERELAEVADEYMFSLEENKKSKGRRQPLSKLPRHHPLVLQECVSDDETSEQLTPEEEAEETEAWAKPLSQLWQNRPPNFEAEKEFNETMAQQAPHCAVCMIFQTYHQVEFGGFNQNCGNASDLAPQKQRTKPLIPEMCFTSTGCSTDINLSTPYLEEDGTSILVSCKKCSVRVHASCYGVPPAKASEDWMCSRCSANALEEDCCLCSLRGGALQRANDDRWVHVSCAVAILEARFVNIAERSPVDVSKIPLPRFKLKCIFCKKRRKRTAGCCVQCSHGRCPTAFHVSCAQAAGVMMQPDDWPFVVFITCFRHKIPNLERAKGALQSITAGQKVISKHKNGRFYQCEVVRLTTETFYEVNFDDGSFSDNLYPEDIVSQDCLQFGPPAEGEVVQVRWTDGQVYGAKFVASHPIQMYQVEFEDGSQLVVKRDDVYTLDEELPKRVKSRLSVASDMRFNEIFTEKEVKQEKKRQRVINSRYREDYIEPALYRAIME
# BAZ2B inh: inhibitors of human BAZ2B bromodomain. 360,000 tested, 4.4% active. Potency, µM (top dose mostly 114 µM), inactives show at the highest dose activity change, negative = inhibition, most hits filed as inhibitors. Q9UIF8. AlphaScreen BAZ2B-H3K14Ac peptide displacement; also: % is scaled to controls: 0 for no effect and ±100 for the full control effect; nearly all actives have a fitted effect of over 60% in size
#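 AlphaScreen displacement of biotin-H3(5-23)K14Ac peptide (50 nM final) from BAZ2B (50 nM final) in PBS pH 7.4, 0.01% Tween-20; complex preformed 30 min RT, then compounds (top 110 uM) 30 min RT, beads 20 min dark.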
# HP1b binding inh: inhibitors of HP1-beta chromodomain binding to methylated histone tails | Potency, µM (doses to about 114 µM), for the others: top-dose activity change, negative = inhibition, hits mostly inhibitors | 390,000 tested, 0.56% active | P83916 | AlphaScreen HP1-beta / biotin-H3K9me3 peptide binding; also: nearly all actives have a fitted effect of over 70% in size
#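 Compound inhibition of the preformed complex between 50 nM HP1-beta and 50 nM biotinylated H3K9me3 peptide was read by AlphaScreen. Buffer was PBS pH 7.4 with 0.01% Tween-20. Incubations ran 30 min at room temperature, with 10 ug/mL donor/acceptor beads.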
# G9a inh: inhibitors of human histone lysine methyltransferase G9a. G9a H3K9 monomethylation, AlphaScreen, 2 h. Potency, µM (series often up to 102 µM), without a hit: at the highest dose activity, negative = inhibition, actives largely listed as inhibitors. Q96KQ7. 350,000 tested, 8.8% active. AID 504332; also: % is scaled to controls: 0 for no effect and ±100 for the full control effect; nearly all actives have a fitted effect of over 75% in size
#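 G9a (20 nM) preincubated 15 min RT with compounds, then 500 nM biotinylated H3K9 peptide and 20 uM SAM added; 2 h RT reaction. Monomethyl-H3K9 product detected by AlphaScreen with anti-H3K9me1 antibody, streptavidin donor and anti-rabbit IgG acceptor beads.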
# ALOX12 inh: ALOX12 (human) lipoxygenase inhibition; P18054; Potency, µM (titrated, usually from 108 µM), for the others: at the highest dose activity change, negative = inhibition, hits mostly inhibitors; AID 1671190; purified 12hLO, xylenol orange hydroperoxide absorbance; 580,000 tested, 1.1% active; also: % is scaled to controls: 0 for no effect and ±100 for the full control effect
#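 Purified human 12hLO (150 nM final) in 25 mM Hepes, 0.01% Triton X-100, pH 7.0 was preincubated 15 min at room temperature with compound. Then 40 uM arachidonic acid was added, 30 min. Hydroperoxide was read by Fe-XO absorbance ratio 573/405 nm.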
# The depositor's hits bear a star; ? = inconclusive; / = no result given; ! = not confirmed by another sample; [ ] = remark or other dose. Sampled rows, rich in hits. Any-hit rate of the full collection: about 8.7%. Calls follow the shape of the dose curve; as a rule, active = well fitted curve in the direction sought with a large enough effect; inconclusive = small, poorly fitted or top-dose-only effect, or another doubt; inactive = no such curve, though single readings can be large; an effect the other way counts as inactive or inconclusive. Potency is read from the fitted curve at half-maximal effect.
SMILES,Sfp PPTase inh,JMJD2A Tudor inh,BAZ2B inh,HP1b binding inh,G9a inh,ALOX12 inh
CCOC(=O)N1CCN([C@H]2CS(=O)(=O)C[C@@H]2S(=O)(=O)c2ccc(C)cc2)CC1,/,/,/,/,/,-43%
O=C(Cc1ccccc1F)NC1CC2CC1C1CCCC21 (stereo unspecified),/,/,/,/,/,0%
CC(=O)c1nc2ccccc2n1S(=O)(=O)c1ccc(C)cc1,3%,-9%,?,18%,?,8%
C[C@H]1[C@@H]2[C@@H](O)C([C@H](C)C(=O)NCc3ccccn3)CC[C@@]2(C)CC[C@@H]1NC(=O)c1ccccc1 (stereo partly specified),/,/,/,/,/,11%
CCCCN(C(=O)c1cc(-c2ccco2)nc2ccccc12)c1c(N)n(CCC)c(=O)[nH]c1=O,/,?,?,2%,-5%[12.7 µM],?
CSc1ccccc1C(=O)NCC(c1ccco1)N(C)C (stereo unspecified),15%,-2%,-17%,22%,40µM*,5%
CC(=O)C1=C(O)C(=O)N(C)C1c1ccccc1[N+](=O)[O-] (stereo unspecified),71µM*,?,-18%,?,11µM*,?
COc1cc(OC)c2cc(C(=O)N3CCC(c4nnc5ccccn45)CC3)n(C)c2c1,/,/,/,/,/,-3%
Cc1noc(C)c1CNCC1(COc2cnccn2)C[C@@H](O)[C@@H](O)C1 (stereo partly specified),/,/,/,/,/,110%[176 µM]
CC(=O)Oc1c(/C=C(\C#N)C(N)=O)[nH]c2ccccc12,7%,-17%,-36%,5%,11µM*,?
CCOC(=O)C1CCCN(Cc2nc3ccc([N+](=O)[O-])cc3c(=O)n2-c2ccc(OC)cc2OC)C1 (stereo unspecified),-3%,?,-37%,-7%,40µM*,0%
COc1ccc(/C=N/NC(=O)c2nn(-c3ccc(Cl)cc3)c(=O)c3c(N)scc23)cc1,-27%,-26%,-32%,-15%,?,7.9µM*
OCC1(Cc2ccccc2)CCCN(Cc2ccc(-c3ccco3)cc2)C1 (stereo unspecified),-13%,?,45µM*,-23%,/,-21%
CC(C)C(=O)Nc1ccc(C(=O)NNC(=S)Nc2ccccc2)cc1,/,/,/,/,/,7%
C#CCOCCOCCOCCNc1nc(N2CCN(C(=O)Cn3cc(CCCN=C(N)N)nn3)CC2)nc(N2CCN(C(=O)[C@H](CCCCN)n3cc(CCCC)nn3)CC2)n1,/,-35%,79µM*,36%,-2%[2.33 µM],?
CC(=O)c1ccc(-n2nnnc2SCC(=O)Nc2sc(C)c(C)c2C#N)cc1,50µM*,?,7%,12%,-14%,2%
Cc1cc[n+](Cc2ccc([N+](=O)[O-])cc2)cc1,-3%,-12%,-9%,11%,45µM*,1%
CCOC(=O)COc1ccc(/C=C2/C(=O)NN(c3ccc(F)cc3)C2=O)cc1OC,?,?,-9%,14%,-6%[0.501 µM],-11%
CC(C)c1ccc(/C=C(\C#N)C(=O)NCCc2ccccc2)cc1,/,/,/,/,/,2%
Cc1cc(C)n(-c2nnc(SCC(=O)Nc3ccccc3C)n2N)n1,/,/,/,/,/,41%
C#CCOCCOCCOCCNc1nc(N2CCN(C(=O)[C@H]([C@@H](C)CC)n3cc([C@@H](N)CO)nn3)CC2)nc(N2CCN(C(=O)[C@H]([C@@H](C)CC)n3cc([C@@H](N)CO)nn3)CC2)n1,-16%,/,22µM*,/,-4%[12.7 µM],/
C/C(CCN1CCc2nc(-c3ccccc3)c(-c3ccccc3)cc2C1)=N\OC[C@@H](C)[C@H](OCc1ccccc1)C(C)C,0%,-27%,-22%,13%,45µM*,/
COc1cc(/C=C(/C#N)c2ccc(C(F)(F)F)cn2)ccc1O,/,/,/,/,/,8.9µM*
O=C(CNc1ccccc1Cl)c1ccc(Br)cc1,?,-10%,3%,45%,79µM*,0%
Cc1ccccc1N1CCN(CCC(=O)Nc2ccc(F)cc2)CC1,?,3%,-35%,33%,5%[0.501 µM],18µM*
SMILES,Sfp PPTase inh,JMJD2A Tudor inh,BAZ2B inh,HP1b binding inh,G9a inh,ALOX12 inh
Cc1cccc(NC(=O)CCN2C(=O)c3ccccc3S2(=O)=O)c1C,12%,-6%,51%,20%,/,/
CC(C)(C)C(=O)Oc1cccc(Nc2ncnc3ccccc23)c1,11%,-12%,-2%,35%,/,0%
COc1ccc(OC)c(NC(=O)CN2CC3CC(C2)[C@H]2CCCC(=O)N2C3)c1 (stereo partly specified),/,/,/,/,/,-8%
COc1ccc(OCC(O)CN2CCN(c3ccc(Cl)cc3)CC2)cc1 (stereo unspecified),10%,-11%,-13%,35%,2%,1%
CCOC(=O)N1CCN(C(=O)Nc2sc3nc4n(c(=O)c3c2C)CCC(C)CC4)CC1 (stereo unspecified),-10%,-29%,-35%,9%,32µM*,-28%
Cc1ccc(-c2cc3c(ccn3C)c(C(=O)NCCc3cnc[nH]3)n2)cn1,/,/,/,/,/,41%[176 µM]
CCCCn1c(SCC(=O)Nc2nnc(C)s2)nnc1-c1ccoc1C,13%,10%,0%,12%,14%[59 µM],-6%
CCOc1cc(CNc2ccc3cn[nH]c3c2)ccc1OC,-13%,?,?,6%,28µM*,1%
O=C(CSc1nc2ccc(Cl)cc2[nH]1)Nc1ccc2[nH]c(=O)[nH]c2c1,/,?,3%,15%,5.6µM*,-25%
CC(=O)c1cccc(CN2CCCC(C(=O)Nc3cccc(-n4cccn4)c3)C2)c1 (stereo unspecified),16%,-3%,-32%,38%,?,?
O=C(Cc1cccs1)N1CCN(c2cc(C(F)(F)F)ncn2)CC1,/,/,/,/,/,35µM*
Cc1nnc(N/N=C/c2ccccc2C(F)(F)F)n1N,-19%,-9%,-16%,29%,45µM*,18%
c1cncc(-c2nn[nH]n2)c1,-6%,-30%,1%,16%,-19%[59 µM],-16%
N#Cc1cccc(-c2cncnc2NCc2cccnc2)c1,-2%,/,/,/,13%[0.501 µM],?
O=C(O)C1CCCCN1C(=O)c1ccc(Cl)c(S(=O)(=O)N2CCCCC2)c1 (stereo unspecified),/,/,/,/,/,-27%
COc1ccc(C2C(C#N)=C(N)Oc3cc(O)ccc32)cc1Cl (stereo unspecified),11%,-29%,-38%,9%,?,32µM*
O=c1sc(/C=N/Nc2ccccc2)c(Cl)n1Cc1ccccc1,50µM*,-22%,?,12%,14µM*,?
